Sampled rows, rich in hits. Any-hit rate of the full collection: about 4%.
RecA intein inh – Mtb RecA intein splicing inhibitors, primary screen, biochemical, fluorescence, HTS; inhibition, % (no concentration beside the values); hit rate 0.75% among 290,000; cell-free RecA intein splicing; Protein RecA (Mycobacterium tuberculosis (strain ATCC 25618 / H37Rv)), P9WHJ3; AID 2221, 2009; in the data active = inhibition above about 30%;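 also: 0% = vehicle wells and 100% = reference inhibitor control wells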
Rv3671c protease – Rv3671c serine protease inhibitors, primary screen, biochemical, fluorescence polarization, M. tuberculosis H37Rv; hit rate 0.048% among 320,000; inhibition, % at 5.96 µM; AID 2606, 2010; P9WHR9; in the data active = inhibition above about 38%;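 also: extracellular domain of Rv3671c used as enzyme; 0% = enzyme with DMSO and 100% = no enzyme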
Mtb FBA inh – Mtb FBA enzyme inhibitors, primary screen, biochemical, fluorescence, strain H37Rv. Fructose-bisphosphate aldolase (Mycobacterium tuberculosis (strain ATCC 25618 / H37Rv)), …. inhibition, % at 1 µM. hit rate 2.3% among 360,000. purified M. tuberculosis FBA, fluorescence read-out. AID 588726, 2011;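 also: 0% = vehicle and 100% = reference inhibitor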
UGM FP inh – M. tuberculosis UGM enzyme inhibitors, primary screen, biochemical, fluorescence polarization, single point; UDP-galactopyranose mutase (Mycobacterium tuberculosis (strain ATCC 25618 / H37Rv)), …; purified UGM, fluorescence polarization probe displacement; hit rate 0.06% among 320,000; inhibition, % at 10 µM; in the data active = inhibition above about 10%, passing the limit was not always enough
Target sequence (P9WIQ1 whole entry, looked up): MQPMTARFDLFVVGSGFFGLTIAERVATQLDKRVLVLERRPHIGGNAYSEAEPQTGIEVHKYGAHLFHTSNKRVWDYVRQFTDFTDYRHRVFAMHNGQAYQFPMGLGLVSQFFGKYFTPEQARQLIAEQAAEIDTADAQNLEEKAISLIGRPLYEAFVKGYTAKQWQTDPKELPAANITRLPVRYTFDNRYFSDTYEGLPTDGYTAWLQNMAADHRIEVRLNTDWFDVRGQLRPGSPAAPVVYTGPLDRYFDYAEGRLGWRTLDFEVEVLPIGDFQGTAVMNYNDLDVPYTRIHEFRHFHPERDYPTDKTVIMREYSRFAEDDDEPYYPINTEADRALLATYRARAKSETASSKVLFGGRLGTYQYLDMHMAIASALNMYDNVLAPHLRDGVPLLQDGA
Mtb betalactam – beta-lactam sensitization of Mtb H37Rv, H37Rv; inhibition, % at 25 µM; hit rate 0.27% among 330,000; M. tuberculosis H37Rv growth with meropenem, percent inhibition; AID 434955, 2010; call rule not given here;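 also: growth measured after seven days incubation then overnight dye step; 0% = bacteria only wells and 100% = bacteria with antibiotic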
GDH-TPI counter-1 – GDH-TPI coupling enzyme inhibitors, primary screen, artefact control for M. tuberculosis FBA inhibitor project, biochemical, absorbance, full deck | GDH-TPI coupled enzyme counterscreen, NADH absorbance | inhibition, % at 4.8 µM | hit rate 1.2% among 360,000; in the data active = inhibition above about 30%;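 also: 0% = DMSO wells and 100% = wells lacking the enzyme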
Mtb FBA confirm – M. tuberculosis aldolase blockers, biochemical, fluorescence, strain H37Rv, confirmation; hit rate 78% among 5,600; shares compounds with Mtb FBA inh; purified M. tuberculosis FBA, fluorescence read-out; AID 651616, 2012; inhibition, % at 1 µM;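 also: 0% = vehicle wells and 100% = reference inhibitor wells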
GDH-TPI counter-2 – GDH-TPI coupling enzyme inhibitors, artefact control for M. tuberculosis FBA inhibitor project, biochemical, fluorescence, high throughput; inhibition, % at 1 µM; GDH-TPI coupled enzyme counterscreen; hit rate 81% among 5,600; shares compounds with Mtb FBA inh; in the data active = inhibition above about 10%
The depositor's hits bear a star; . = not tested or not shown; + = active, no number. Rule as the data show it, unless noted: active = inhibition above about 27%; inactive = the rest.

SMILES | RecA intein inh | Rv3671c protease | Mtb FBA inh | UGM FP inh | Mtb betalactam | GDH-TPI counter-1 | Mtb FBA confirm | GDH-TPI counter-2
Cc1cc(O)c(C(C[N+](=O)[O-])c2ccc(Cl)cc2)c(=O)o1 (stereo not given) | 2 | 9 | 102* | 2 | -1 | 9 | -1 | -4
O=C(Nc1ccc2oc(-c3ccccc3F)nc2c1)c1cncc(Br)c1 | 3 | 5 | 1 | -2 | 4 | 11 | . | .
CCC(CO)Nc1ccn2nc(-c3cccs3)cc2n1 (stereo not given) | . | . | 39* | . | . | 8 | + | +
CCC(CO)Nc1ccn2nc(-c3cc(OC)c(OC)c(OC)c3)cc2n1 (stereo not given) | . | . | 32* | . | . | 14 | -9 | -7
CCc1nc2c(OCc3ccc(Cl)cc3Cl)cccn2c1N(C)C(=O)C1CC1 | . | . | 0 | . | . | 6 | . | .
CCCc1cc(=O)[nH]c(SCC(=O)Nc2ccc(N3CCCCC3)cc2)n1 | . | 8 | -2 | 0 | 1 | 0 | . | .
COc1ccc(-n2nnnc2SCC(=O)Nc2ccccc2F)cc1 | -12 | -4 | -2 | 3 | -4 | -13 | . | .
N#CCc1nc(-c2cc3ccccc3oc2=O)cs1 | 1 | -8 | 77* | 1 | -3 | 12 | 197* | 155*
CN1C(=O)c2ccc(NC(=O)c3cccc(N4C(=O)CCC4=O)c3)cc2C1=O | -1 | -3 | 28* | 2 | 8 | 8 | 81* | 93*
COc1cc2c3c(c1)C(C)=CC(C)(C)N3C(=O)C2=O | 1 | -1 | 29* | 2 | 6 | 9 | 0 | 0
CCc1ccc(C2=NN(S(C)(=O)=O)C(c3cccs3)C2)cc1 (stereo not given) | -4 | -14 | 1 | 0 | 3 | 16 | . | .
CC(Oc1ccccc1)c1ccnc2nc(/N=C/N(C)C)nn12 (stereo not given) | . | 4 | 18 | 6 | -5 | 10 | . | .
COc1cc(OC)c(Cl)cc1N | 0 | -1 | 45* | 1 | 77 | -2 | 67* | 51*
CC1CCCN(C(=O)c2cc3c(=O)n4ccccc4nc3s2)C1 (stereo not given) | -39 | 6 | 59* | 1 | 18 | 20 | 50* | 30*
COc1ccccc1-c1cc(-c2ccccc2)nc(SCC(=O)O)c1C#N | 2 | . | 1 | 1 | 6 | 5 | . | .
Cc1cc(F)ccc1C(O)c1ncc(-c2cccc3ccccc23)[nH]1 (stereo not given) | . | . | 31* | . | . | 13 | -3 | -5
COc1cc2sc3cc(NCc4ccc(C)o4)ccc3c(=O)c2cc1OC | . | -20 | 33* | 0 | 23 | 20 | 131* | 126*
Cc1nc2c(C(=O)N3CCC4(CC3)OCCO4)cnn2c(C)c1Cc1cccc(Cl)c1 | 3 | 0 | 31* | 0 | -9 | -6 | + | 192*
Cn1c(=O)c2cc(NC(=O)CCc3cccc(Cl)c3)ccc2n1Cc1cccc(C(F)(F)F)c1 | . | . | 37* | . | . | -4 | 96* | 84*
O=C(N/N=C/c1ccccc1F)c1cc2c(ccc3ccccc32)o1 | -1 | 1 | 30* | -3 | -11 | 13 | 54* | 36*
Cc1c(C)c2ccc(OC(C)C(=O)NCCN3CCOCC3)c(C)c2oc1=O (stereo not given) | -1 | -2 | 47* | -1 | 5 | 9 | + | +
Cc1cc(C)n2nc(N)nc2n1 | . | . | 1 | . | . | 5 | . | .
CC1CN(S(=O)(=O)c2cccc(C(=O)Nc3ccc(S(=O)(=O)NC4=NCCCCC4)cc3)c2)CC(C)O1 (stereo not given) | -2 | -12 | 3 | 1 | -8 | 4 | . | .

Screens: PubChem, several laboratories
